Three compounds from ChEMBL document CHEMBL2218924, “A broad activity screen in support of a chemogenomic map for kinase signalling research and drug discovery” (Biochem J, 2013) can be followed below.

The target of experiment [1] is Death-associated protein kinase 1 (Homo sapiens) (UniProt P53355). Conditions: at 1 µM.
Experiment [2] concerns the target T1, Serine/threonine-protein kinase DCLK2 (Homo sapiens) (UniProt Q8N568).
T1 sequence (whole entry): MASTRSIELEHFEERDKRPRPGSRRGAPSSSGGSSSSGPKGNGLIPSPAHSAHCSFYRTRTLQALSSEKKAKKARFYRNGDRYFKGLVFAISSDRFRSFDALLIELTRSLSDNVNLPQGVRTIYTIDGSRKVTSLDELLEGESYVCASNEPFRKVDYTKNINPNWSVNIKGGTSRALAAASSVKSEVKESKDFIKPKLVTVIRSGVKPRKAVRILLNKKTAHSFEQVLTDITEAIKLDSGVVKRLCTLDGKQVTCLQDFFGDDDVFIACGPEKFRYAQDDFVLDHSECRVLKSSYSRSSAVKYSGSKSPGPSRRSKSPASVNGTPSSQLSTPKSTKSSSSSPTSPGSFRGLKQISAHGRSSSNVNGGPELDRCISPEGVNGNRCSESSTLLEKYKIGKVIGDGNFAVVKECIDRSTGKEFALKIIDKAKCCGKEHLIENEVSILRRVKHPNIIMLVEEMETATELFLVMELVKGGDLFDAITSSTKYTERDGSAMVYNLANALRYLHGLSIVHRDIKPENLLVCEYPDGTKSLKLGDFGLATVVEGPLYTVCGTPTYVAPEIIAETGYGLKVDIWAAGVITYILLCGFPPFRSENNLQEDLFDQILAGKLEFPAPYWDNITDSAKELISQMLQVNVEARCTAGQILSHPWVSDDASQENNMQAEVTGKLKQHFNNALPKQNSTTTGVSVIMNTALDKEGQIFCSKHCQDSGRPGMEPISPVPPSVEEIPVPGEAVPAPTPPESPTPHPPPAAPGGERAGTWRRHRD
Conditions: at 1 µM.

For experiment [3], the target named is T1, Serine/threonine-protein kinase DCLK2 (Homo sapiens). Conditions: at 10 µM.
Experiment [4] concerns the target T2, Discoidin domain-containing receptor 2 (Homo sapiens) (UniProt Q16832).
T2 sequence (whole entry): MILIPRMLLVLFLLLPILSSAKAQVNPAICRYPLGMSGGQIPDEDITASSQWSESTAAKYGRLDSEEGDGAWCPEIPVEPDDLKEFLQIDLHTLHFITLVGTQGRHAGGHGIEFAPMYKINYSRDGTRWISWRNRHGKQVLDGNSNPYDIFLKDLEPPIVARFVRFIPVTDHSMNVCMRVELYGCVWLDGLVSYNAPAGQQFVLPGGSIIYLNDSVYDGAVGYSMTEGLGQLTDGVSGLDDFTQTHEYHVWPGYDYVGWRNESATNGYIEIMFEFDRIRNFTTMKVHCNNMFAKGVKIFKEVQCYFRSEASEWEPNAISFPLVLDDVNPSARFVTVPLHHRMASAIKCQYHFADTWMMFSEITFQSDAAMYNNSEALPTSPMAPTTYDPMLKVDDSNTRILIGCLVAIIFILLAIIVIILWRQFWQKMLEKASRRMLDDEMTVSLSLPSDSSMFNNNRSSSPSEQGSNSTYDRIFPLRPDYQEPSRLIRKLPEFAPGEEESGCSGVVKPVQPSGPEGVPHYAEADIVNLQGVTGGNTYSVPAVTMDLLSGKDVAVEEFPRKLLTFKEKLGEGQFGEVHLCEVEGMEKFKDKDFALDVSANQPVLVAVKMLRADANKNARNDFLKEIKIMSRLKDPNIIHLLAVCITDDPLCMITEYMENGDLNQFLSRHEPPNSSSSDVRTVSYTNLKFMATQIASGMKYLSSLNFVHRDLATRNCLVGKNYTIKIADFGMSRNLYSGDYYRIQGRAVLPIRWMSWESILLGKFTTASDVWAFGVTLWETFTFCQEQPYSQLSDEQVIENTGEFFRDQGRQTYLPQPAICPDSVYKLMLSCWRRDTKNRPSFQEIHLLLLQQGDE
Particulars: at 1 µM.

Experiment [5] has as its target T2, Discoidin domain-containing receptor 2 (Homo sapiens). Conditions: at 10 µM.
Experiment [6] concerns the target T3, Myotonin-protein kinase (Homo sapiens) (UniProt Q09013).
T3 sequence (whole entry): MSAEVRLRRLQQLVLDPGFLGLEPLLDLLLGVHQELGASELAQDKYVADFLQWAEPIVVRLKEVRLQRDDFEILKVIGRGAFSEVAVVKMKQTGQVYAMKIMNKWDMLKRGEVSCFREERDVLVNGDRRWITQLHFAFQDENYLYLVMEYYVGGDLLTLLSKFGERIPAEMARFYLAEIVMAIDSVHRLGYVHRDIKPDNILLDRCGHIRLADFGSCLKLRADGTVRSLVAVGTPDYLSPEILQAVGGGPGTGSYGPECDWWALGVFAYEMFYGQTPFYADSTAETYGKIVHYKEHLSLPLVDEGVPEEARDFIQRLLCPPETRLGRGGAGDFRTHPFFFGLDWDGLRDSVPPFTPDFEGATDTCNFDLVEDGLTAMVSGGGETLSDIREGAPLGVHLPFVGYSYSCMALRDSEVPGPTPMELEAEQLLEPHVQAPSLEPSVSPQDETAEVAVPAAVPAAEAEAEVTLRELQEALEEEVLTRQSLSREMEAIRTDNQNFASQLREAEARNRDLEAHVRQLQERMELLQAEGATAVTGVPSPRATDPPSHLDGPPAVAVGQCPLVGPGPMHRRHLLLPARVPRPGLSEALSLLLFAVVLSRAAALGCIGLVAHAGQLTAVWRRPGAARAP
Conditions: at 1 µM.

The target in experiment [7] is T3, Myotonin-protein kinase (Homo sapiens). Particulars: at 10 µM.
Experiment [8] deals with T4, Serine/threonine-protein kinase 17A (Homo sapiens) (UniProt Q9UEE5).
T4 sequence (whole entry): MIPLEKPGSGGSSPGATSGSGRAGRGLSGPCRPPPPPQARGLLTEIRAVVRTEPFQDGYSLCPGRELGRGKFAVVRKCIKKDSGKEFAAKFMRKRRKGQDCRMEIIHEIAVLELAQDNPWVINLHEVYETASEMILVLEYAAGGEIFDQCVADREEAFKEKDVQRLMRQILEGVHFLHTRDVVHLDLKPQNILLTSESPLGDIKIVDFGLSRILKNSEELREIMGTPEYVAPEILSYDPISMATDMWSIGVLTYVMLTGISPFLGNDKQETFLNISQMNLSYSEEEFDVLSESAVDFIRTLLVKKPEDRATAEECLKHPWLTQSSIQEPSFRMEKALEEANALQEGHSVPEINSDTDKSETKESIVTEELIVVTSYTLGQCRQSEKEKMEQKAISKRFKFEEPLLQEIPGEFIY
Particulars: at 1 µM.

Experiment [9] concerns the target T4, Serine/threonine-protein kinase 17A (Homo sapiens). Particulars: at 10 µM.
Experiment [10] concerns the target T5, Dual specificity tyrosine-phosphorylation-regulated kinase 2 (Homo sapiens) (UniProt Q92630).
T5 sequence (whole entry): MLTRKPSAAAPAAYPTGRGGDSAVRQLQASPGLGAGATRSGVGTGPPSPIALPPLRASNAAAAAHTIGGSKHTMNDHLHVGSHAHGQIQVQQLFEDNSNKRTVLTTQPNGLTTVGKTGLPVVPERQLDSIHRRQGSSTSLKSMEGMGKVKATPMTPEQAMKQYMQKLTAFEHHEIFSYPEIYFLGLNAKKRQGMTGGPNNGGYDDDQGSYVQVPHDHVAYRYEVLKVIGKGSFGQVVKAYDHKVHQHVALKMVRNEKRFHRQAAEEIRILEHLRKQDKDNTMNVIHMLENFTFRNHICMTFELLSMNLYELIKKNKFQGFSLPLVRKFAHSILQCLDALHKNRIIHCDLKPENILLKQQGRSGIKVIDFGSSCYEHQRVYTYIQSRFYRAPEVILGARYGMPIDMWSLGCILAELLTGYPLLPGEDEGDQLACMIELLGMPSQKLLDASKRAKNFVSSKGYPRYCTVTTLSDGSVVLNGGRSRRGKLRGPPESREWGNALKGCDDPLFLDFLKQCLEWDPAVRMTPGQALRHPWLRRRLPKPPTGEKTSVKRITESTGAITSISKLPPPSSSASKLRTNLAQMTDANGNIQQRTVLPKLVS
Conditions: at 1 µM.

Experiment [11] addresses T5, Dual specificity tyrosine-phosphorylation-regulated kinase 2 (Homo sapiens). Particulars: at 10 µM.
The target of experiment [12] is T6, Ephrin type-A receptor 1 (Homo sapiens) (UniProt P21709).
T6 sequence (whole entry): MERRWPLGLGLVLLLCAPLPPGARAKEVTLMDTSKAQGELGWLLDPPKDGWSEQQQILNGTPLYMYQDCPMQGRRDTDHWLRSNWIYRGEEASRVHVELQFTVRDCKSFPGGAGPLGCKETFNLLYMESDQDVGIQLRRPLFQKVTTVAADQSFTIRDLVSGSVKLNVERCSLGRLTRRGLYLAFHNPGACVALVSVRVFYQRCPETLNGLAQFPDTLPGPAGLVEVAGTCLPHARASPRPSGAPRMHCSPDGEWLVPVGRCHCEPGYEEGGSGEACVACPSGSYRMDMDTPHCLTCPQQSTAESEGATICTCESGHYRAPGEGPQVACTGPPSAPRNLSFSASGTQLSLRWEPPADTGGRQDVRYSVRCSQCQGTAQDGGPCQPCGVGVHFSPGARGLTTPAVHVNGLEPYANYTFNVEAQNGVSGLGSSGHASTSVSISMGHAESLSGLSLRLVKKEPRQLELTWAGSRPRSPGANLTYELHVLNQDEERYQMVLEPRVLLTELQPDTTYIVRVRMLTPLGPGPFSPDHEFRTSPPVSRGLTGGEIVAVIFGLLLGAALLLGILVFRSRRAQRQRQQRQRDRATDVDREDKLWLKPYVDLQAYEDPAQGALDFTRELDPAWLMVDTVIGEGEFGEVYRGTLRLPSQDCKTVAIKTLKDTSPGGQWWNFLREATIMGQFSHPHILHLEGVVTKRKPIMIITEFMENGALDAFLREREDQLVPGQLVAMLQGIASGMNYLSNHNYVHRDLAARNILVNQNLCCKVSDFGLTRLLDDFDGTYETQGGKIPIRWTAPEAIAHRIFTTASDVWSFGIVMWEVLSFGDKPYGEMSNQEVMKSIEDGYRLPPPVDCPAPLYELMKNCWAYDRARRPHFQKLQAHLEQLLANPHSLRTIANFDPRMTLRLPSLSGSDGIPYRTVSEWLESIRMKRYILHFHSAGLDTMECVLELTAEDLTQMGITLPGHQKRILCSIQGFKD
Particulars: at 1 µM.

In experiment [13] the target is T6, Ephrin type-A receptor 1 (Homo sapiens). Particulars: at 10 µM.
Experiment [14] deals with Ephrin type-A receptor 2 (Homo sapiens) (UniProt P29317). Particulars: at 1 µM.
Sequence of Ephrin type-A receptor 2 (Homo sapiens) (P29317 whole entry): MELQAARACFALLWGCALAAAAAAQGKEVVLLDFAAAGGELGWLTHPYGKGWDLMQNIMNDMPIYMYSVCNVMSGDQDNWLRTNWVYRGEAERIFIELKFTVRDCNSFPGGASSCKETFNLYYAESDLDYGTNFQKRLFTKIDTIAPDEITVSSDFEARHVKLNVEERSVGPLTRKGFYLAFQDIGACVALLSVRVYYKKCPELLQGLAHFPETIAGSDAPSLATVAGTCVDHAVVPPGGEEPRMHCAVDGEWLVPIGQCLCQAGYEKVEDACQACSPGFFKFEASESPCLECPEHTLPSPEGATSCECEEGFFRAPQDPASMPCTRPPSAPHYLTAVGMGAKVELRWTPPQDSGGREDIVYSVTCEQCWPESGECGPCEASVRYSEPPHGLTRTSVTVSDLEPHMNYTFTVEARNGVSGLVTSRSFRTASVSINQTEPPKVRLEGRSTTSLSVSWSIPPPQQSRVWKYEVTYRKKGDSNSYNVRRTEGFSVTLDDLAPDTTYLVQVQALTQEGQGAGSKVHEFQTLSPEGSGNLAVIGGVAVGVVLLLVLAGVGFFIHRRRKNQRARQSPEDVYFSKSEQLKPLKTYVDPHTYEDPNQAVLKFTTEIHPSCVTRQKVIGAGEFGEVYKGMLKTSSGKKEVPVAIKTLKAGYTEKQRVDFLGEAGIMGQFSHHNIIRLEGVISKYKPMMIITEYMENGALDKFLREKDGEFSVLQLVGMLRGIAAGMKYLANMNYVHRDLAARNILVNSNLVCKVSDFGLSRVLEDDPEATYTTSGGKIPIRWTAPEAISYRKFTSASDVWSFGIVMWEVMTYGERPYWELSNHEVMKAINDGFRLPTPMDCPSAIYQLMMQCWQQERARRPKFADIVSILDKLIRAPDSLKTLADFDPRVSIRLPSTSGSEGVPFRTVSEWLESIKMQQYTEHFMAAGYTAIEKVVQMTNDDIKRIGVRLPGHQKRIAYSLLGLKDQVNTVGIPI
Experiment [15] shares this target. Conditions: at 10 µM.
Experiment [16] deals with T7, Ephrin type-A receptor 3 (Homo sapiens) (UniProt P29320).
T7 sequence (whole entry): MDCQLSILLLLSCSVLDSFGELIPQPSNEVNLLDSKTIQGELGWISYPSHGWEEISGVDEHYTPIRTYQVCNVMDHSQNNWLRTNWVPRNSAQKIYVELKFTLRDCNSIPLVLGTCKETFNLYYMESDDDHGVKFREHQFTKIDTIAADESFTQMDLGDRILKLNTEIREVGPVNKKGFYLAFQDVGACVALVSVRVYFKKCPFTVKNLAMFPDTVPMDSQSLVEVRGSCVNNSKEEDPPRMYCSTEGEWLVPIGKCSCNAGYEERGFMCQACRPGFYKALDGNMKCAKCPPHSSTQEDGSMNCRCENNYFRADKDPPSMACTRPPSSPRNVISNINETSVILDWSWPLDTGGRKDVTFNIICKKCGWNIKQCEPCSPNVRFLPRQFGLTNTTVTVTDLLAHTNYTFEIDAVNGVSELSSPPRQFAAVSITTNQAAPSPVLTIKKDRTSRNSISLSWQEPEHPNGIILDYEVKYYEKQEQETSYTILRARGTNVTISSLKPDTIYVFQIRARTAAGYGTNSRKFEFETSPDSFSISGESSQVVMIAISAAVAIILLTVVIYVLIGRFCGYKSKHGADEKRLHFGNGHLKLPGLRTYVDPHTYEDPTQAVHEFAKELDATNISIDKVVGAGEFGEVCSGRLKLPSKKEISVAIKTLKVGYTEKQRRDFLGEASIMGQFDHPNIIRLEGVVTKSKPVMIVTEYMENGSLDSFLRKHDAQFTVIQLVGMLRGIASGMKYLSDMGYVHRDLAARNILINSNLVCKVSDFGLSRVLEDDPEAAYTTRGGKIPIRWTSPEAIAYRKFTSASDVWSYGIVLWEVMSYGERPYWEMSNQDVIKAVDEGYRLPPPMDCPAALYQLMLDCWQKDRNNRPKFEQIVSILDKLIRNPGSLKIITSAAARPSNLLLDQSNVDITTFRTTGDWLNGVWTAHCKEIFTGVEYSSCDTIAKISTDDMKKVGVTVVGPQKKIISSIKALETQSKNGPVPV
Conditions: at 1 µM.

In experiment [17] the target is Death-associated protein kinase 1 (Homo sapiens) (UniProt P53355). Particulars: at 10 µM.
In experiment [18] the target is Death-associated protein kinase 2 (Homo sapiens) (UniProt Q9UIK4). Particulars: at 1 µM.
Sequence of Death-associated protein kinase 2 (Homo sapiens) (Q9UIK4 whole entry, looked up): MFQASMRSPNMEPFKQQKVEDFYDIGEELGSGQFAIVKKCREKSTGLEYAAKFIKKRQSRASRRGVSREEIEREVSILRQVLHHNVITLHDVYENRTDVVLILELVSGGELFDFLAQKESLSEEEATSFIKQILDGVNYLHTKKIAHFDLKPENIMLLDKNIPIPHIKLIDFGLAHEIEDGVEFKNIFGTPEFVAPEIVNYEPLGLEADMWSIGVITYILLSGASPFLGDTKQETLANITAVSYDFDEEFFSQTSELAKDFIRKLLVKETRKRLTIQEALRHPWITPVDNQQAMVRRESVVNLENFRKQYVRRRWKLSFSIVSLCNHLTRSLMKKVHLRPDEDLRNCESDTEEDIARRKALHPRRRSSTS
Experiment [19] has the same target. Conditions: at 10 µM.

What is called residual activity is the signal under treatment as a percentage of the control signal.

Sequence of Death-associated protein kinase 1 (Homo sapiens) (P53355 whole entry, looked up): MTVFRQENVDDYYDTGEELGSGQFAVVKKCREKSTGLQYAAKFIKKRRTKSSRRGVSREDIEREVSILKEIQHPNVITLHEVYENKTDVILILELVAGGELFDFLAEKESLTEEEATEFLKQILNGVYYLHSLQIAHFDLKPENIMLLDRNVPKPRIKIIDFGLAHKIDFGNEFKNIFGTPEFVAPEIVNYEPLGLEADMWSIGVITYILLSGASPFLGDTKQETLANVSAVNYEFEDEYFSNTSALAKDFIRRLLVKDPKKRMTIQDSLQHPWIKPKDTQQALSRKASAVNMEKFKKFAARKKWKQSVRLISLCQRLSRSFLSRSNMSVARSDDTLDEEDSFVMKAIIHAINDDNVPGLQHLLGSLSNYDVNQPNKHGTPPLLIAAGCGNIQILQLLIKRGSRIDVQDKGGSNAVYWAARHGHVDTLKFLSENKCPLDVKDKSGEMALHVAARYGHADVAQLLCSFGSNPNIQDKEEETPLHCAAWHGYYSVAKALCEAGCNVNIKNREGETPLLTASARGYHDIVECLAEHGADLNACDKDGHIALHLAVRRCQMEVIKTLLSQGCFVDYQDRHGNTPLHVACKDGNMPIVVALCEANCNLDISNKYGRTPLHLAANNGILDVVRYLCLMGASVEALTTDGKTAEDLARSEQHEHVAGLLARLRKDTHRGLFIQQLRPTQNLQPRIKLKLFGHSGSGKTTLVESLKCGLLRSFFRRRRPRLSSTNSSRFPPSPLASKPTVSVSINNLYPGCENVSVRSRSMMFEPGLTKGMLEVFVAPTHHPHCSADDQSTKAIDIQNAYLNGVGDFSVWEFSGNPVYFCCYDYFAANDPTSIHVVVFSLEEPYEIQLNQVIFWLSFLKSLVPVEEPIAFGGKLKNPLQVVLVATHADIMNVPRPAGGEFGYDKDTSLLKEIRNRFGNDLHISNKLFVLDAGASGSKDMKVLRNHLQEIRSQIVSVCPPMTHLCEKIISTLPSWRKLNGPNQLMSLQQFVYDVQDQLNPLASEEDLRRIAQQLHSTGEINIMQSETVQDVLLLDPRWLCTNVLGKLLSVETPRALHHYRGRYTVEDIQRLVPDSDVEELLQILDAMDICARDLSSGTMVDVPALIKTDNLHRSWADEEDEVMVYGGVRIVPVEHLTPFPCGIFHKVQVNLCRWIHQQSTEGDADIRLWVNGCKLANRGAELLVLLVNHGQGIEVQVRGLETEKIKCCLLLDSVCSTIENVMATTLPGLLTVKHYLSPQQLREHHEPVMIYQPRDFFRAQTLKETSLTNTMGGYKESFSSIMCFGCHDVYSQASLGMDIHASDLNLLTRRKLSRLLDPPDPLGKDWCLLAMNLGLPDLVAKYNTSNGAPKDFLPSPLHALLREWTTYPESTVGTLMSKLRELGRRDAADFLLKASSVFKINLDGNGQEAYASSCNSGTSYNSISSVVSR

With `CC(C)[C@H](CO)Nc1nc(Nc2cccc(Cl)c2)c2ncn(C(C)C)c2n1`, the residual activity in experiment [1] was found to be 87%; in experiment [2], 128%; in [3], 139%; in experiment [4] it was 91%; in experiment [5], 92%; in [6], 98%. For the same compound, the residual activity in experiment [7] was determined as 89%; in experiment [8], 116%; in [9], 92%; in [10] it was 99%; in [11], 86%; in experiment [12] it was 69%. Also, the residual activity came to 14% in experiment [13], 69% in experiment [14], 27% in experiment [15] and 86% in [16].
As for `O=C1NC(=O)c2c1c1c3ccccc3n3c1c1c2c2ccccc2n1C1CCC3O1`, the residual activity in [1] turned out to be 49%; in experiment [17] it was 60%; in experiment [18] it was 54%; in [19], 20%; in experiment [4], 77%; in experiment [5], 81%. Besides, the residual activity in experiment [8] was determined as 16%; in experiment [9], 8%; in experiment [10] it was 91%; in experiment [11] it was 58%; in experiment [14] it was 94%; in [15], 98%.
With `O=C(c1ccccc1)c1ccc(N2CCOCC2)cc1O`, the residual activity in experiment [1] was determined as 97%.
